# FLuc counter: inhibits or activates purified firefly luciferase, miR-21 counter-screen; Potency, µM (series often up to 57.5 µM), for inactives: top-dose activity change, negative = inhibition, most hits filed as inhibitors; purified FLuc, Km substrates, luminescence inhibition; actives 6.9% (n = 360,000); AID 588342;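 further: plate controls were vehicle for no effect and reference inhibitor for full effect; nearly all actives have a fitted effect of over 55% in size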
# Target sequence (P08659 whole entry, looked up): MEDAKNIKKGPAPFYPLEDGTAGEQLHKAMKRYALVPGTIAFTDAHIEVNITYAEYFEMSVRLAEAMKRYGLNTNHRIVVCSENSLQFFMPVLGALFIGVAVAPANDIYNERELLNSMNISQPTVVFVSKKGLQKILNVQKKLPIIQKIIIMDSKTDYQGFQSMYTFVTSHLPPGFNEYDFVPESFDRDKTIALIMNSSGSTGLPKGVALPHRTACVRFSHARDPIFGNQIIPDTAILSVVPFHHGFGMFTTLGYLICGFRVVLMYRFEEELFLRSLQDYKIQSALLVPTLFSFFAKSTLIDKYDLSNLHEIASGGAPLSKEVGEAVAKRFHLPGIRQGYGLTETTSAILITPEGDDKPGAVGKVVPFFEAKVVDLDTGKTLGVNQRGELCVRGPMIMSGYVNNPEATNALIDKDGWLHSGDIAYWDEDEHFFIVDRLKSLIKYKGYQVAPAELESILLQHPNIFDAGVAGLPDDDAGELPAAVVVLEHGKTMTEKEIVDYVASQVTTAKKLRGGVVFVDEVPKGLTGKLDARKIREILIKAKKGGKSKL
#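 Purified P. pyralis luciferase (10nM final) with 10uM D-luciferin and 10uM ATP (Km levels) in 50mM Tris acetate pH 7.5, 10mM Mg acetate, 0.01% Tween-20, 0.05% BSA; qHTS 6-point titration, ~60 µM downward; luminescence read.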
# Rab9 prom act: activators of Rab9 promoter; Huh7 Rab9 promoter-luciferase reporter, luminescence, 24 h; Potency, µM (highest dose often 9.22 µM), without a hit: at the highest dose activation, negative = inhibition, hits mostly activators; actives 2.8% (n = 320,000); AID 485297; further: % of control where 0% means no effect; nearly all actives have a fitted effect of over 60% in size
#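 Measured in stably transfected Huh7 cells bearing a Rab9 promoter–luciferase construct: 24 h compound treatment at 37 °C, followed by luminescence detection.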
# NPC1 promoter act: NPC1 promoter activation; Potency, µM (top dose mostly 9.22 µM), inactives show at the top dose activation, actives largely listed as activators; AID 485313; actives 2.4% (n = 320,000); Huh7 NPC1 promoter luciferase reporter, 24 h; further: % of control where 0% means no effect; nearly all actives have a fitted effect of over 60% in size
#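 Stable NPC1-promoter luciferase Huh7 line; cpd (DMSO) 24 h, 37 °C, 5% CO2; Amplite luciferase reagent 10 min RT; luminescence readout. qHTS format.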
# SMN2 splice enh: SMN2 splice variant enhancement. HEK293 SMN2-luciferase splicing reporter, luminescence, 30-36 h. Potency, µM (highest dose often 46.1 µM), for inactives: at the top dose activity change, positive = activation, hits mostly activators. actives 2.8% (n = 210,000); further: % of control where 0% means no effect; nearly all actives have a fitted effect of over 55% in size
#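 HEK293 cells carry an SMN2 minigene-luciferase reporter in which exon 7 inclusion puts luciferase in frame. Cells were seeded at 2000 cells/well, attached for 10-12 hours, then exposed to compounds for 30-36 hours at 37C before ONE-Glo luminescence.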
# Luc counter: counter-screen: inhibitors of Kinase-Glo firefly luciferase. actives 0.28% (n = 200,000). Potency, µM (titrated, usually from 38.3 µM), without a hit: top-dose activity change, negative = inhibition, hits mostly inhibitors. Kinase-Glo luciferase, ATP luminescence, 8 min; further: on the % scale 0 is the no-effect control and ±100 the full control effect; nearly all actives have a fitted effect of over 60% in size
#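 Kinase-Glo luciferase light output from ATP and luciferin was measured with 10 uM ATP, within the enzyme's linear range. Buffer: 50 mM imidazole pH 7.2, 50 mM KCl, 7 mM MgCl2, 0.01% Tween 20, 0.05% BSA; luminescence read after 8 min at ambient temperature.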
# ELG1 genotox: induces genotoxicity in HEK293T cells with luciferase-tagged ELG1. HEK293T ELG1-luciferase reporter, luminescence, 16 h. Potency, µM (series often up to 46 µM), without a hit: at the top dose activity change, positive = activation, most hits filed as activators. actives 1.3% (n = 330,000). AID 504466; further: % of control where 0% means no effect; nearly all actives have a fitted effect of over 60% in size
#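 Screening used a luciferase reporter fused to human ELG1 in HEK293T cells. Luminescence was read on a CCD plate imager after 16 hr exposure and 30 min ONE-Glo incubation.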
# The depositor's hits bear a star; ? = inconclusive; . = no result given; [ ] = remark or other dose. In the library only some 7.5% were active in any assay of this set; here they are far more common. The call rests on the fitted dose curve; in most records, active means well fitted curve in the direction sought with a large enough effect; inconclusive means small, poorly fitted or top-dose-only effect, or another doubt; inactive means no such curve, though single readings can be large; an effect the other way counts as inactive or inconclusive. Potency means the concentration at half of the fitted maximal effect.
SMILES,FLuc counter,Rab9 prom act,NPC1 promoter act,SMN2 splice enh,Luc counter,ELG1 genotox
CCOC(=O)c1cc2c(cn1)[nH]c1ccccc12,15µM*,19%,?,?,0%,17%
CCOC(=O)CSc1ncnc2c1cnn2-c1ccccc1,12µM*,0%,0%,?,-9%,5%
O=C(Oc1c(Cl)cc(Cl)c2ccccc12)N1CCCCC1,?,0%,6%,-13%,-1%,?
O=C1NC(=O)N(c2ccc3c(c2)OCO3)C(=O)/C1=C/c1ccsc1,19µM*,-7%,-2%,19%,5%,3%
COc1cc(C(C)=O)ccc1OCc1cc(C(=O)N(C)CCC2CCCCO2)no1 (stereo unspecified),6.7µM*,1.6µM*,2.2µM*,.,.,?
Nc1ccc(Cl)cc1N,.,.,.,7.1µM*,.,.
Nc1c(C(=O)Nc2ccc([As](=O)(O)O)cc2)cnc2nnnn12,.,.,.,-4%[9.22 µM],-2%[7.66 µM],.
CC(C)Br,.,.,.,-5%,.,.
O=C(Cc1coc2cc3c(cc12)CCC3)OCC(=O)N1CCCC1=O,?,0%,-4%,10%,-2%,-7%
Cn1c(O)c(C2=NNC(c3ccc(Cl)cc3)C2)c(=O)n(C)c1=O (stereo unspecified),9.5µM*,2%,1%,.,.,-1%
Cc1ccc(N2C(=O)NC(=O)/C(=C\c3cc(C)n(-c4ccc(C(=O)O)cc4)c3C)C2=O)cc1,-4%,-5%,3%,.,.,-1%
CNC(=O)Oc1ccc(-c2cn3cc(C)ccc3n2)cc1,0.34µM*,0.32µM*,0.35µM*,1.8µM*,?,?
COc1ccc(C)cc1NC(=O)CN1CCN(CC(=O)Nc2ccccc2F)CC1,2%,-10%,-3%,-54%,2%,?
C/C(=N\NC(=O)c1ccccc1O)c1c(O)n(Cc2ccccc2)c(=O)[nH]c1=O,11µM*,-3%,-3%,.,.,4%
O=C(N/N=C/c1c(O)n(C2CC2)c(=S)[nH]c1=O)c1ccccc1O,15µM*,?,?,?,-5%,11%
Cc1cc(C)cc(N2C(=O)NC(=O)/C(=C/c3cccn3-c3ccc(Cl)cc3)C2=O)c1,0%,2%,7%,14%,1%,-16%
CN(C)c1ccc(/C=C/C=C2/C(=O)NC(=O)N(c3ccccc3)C2=O)cc1,4.3µM*,-3%,1%,.,14µM*,-5%
O=c1c2ccccc2[se]n1-c1ccccc1,6µM*,14%[46.1 µM],-9%[46.1 µM],-28%,10µM*,5%
CCOC(=O)Cn1cc(C(=O)c2ccccc2)c2ccccc21,-13%,0%,-4%,.,.,-3%
C=CC1CC=CCC1 (stereo unspecified),.,.,.,-1%,.,.
CCC12CCN(CCc3ccc(F)cc3)CC1Oc1c(O)cccc12 (stereo unspecified),12%,.,.,.,.,.
CCC(C)/C=C(C)/C=C/C1=CC2=C(Cl)C(=O)C(C)(OC(C)=O)C(=O)C2=CO1 (stereo unspecified),21µM*,15%,-1%,.,.,3%
O=C(Nc1ccc(Cl)c(Cl)c1)c1ccco1,21µM*,?,?,.,.,?
c1ccc(N=Nc2ccccc2)cc1,.,.,.,4%,-4%,.
CCCCC/C=C\C/C=C\C/C=C\C/C=C\CCCC(=O)NCc1ccoc1,.,.,.,.,2%[39.9 µM],.
SMILES,FLuc counter,Rab9 prom act,NPC1 promoter act,SMN2 splice enh,Luc counter,ELG1 genotox
O=C(Nc1ccc2c(c1)OCO2)c1cccn(Cc2cccc(F)c2)c1=O,27µM*,.,.,.,.,.
COc1ccc(OC)c(N2C(=O)/C(=C/c3ccco3)C(=O)NC2=S)c1,?,21%,-4%,.,.,-5%
C=CCN1C(=O)/C(=C/c2ccc(Br)s2)C(=O)NC1=S,?,-5%,-8%,.,.,?
FC(F)(F)c1nc2ccc(SSc3ccc4nc(C(F)(F)F)[nH]c4c3)cc2[nH]1,.,.,.,-10%[9.22 µM],-2%[7.66 µM],.
[CH3][Hg][Cl],.,.,.,-6%,.,.
Cc1ccccc1-n1c(O)c(/C=N/NC(=O)c2ccccc2O)c(=O)[nH]c1=S,11µM*,23%,17%,.,.,17%
CCNCCC1(CC)C(=O)NC(=O)NC1=O,.,.,.,-3%[9.22 µM],-1%[7.66 µM],.
COc1ccc(C(=O)Nc2cccc(S(=O)(=O)NCc3ccco3)c2)cc1,.,.,.,.,.,-3%
COc1ccc(C(=O)Nc2sc3c(c2C(=O)O)CC(C)(C)OC3)cc1,17µM*,-8%,-1%,-36%,-1%,-7%
COc1cc(/C=C2\C(=O)NC(=O)N(c3ccccc3)C2=O)cc(OC)c1O,21µM*,1%,-3%,30%,-8%,3%
CC1(C)[C@@H]2CC[C@]1(C)CN(CCC[N+](C)(C)C)C2,.,.,.,-1%[9.22 µM],-4%[7.66 µM],.
Cc1ccc(/C=C2\C(=O)NC(=O)N(CCc3ccc(F)cc3)C2=O)o1,-9%,1%,0%,10%,1%,?
O=C(c1cc(-c2cccc(Cl)c2)on1)N1CCOCC1,13µM*,3.2µM*,2.8µM*,.,.,23µM*
CCOc1cc(C=C2C(=O)NC(=O)NC2=O)ccc1OCC(=O)N1CCOCC1,0%,-2%,-2%,-2%,-1%,1%
O=c1c2ccccc2[nH]c(=S)n1-c1ccc2c(c1)OCCO2,11µM*,?,?,.,.,15%
COc1ccc(C(C)=O)cc1CC(C(=O)c1ccc(Br)cc1)N(C)C (stereo unspecified),3%,2%,-3%,-6%,3%,-3%
O=C1NC(=S)N(C2CC2)C(=O)/C1=C/c1ccc2c(c1)CCN2CCCCl,19µM*,-1%,0%,-21%,-27%,?
Cc1ccc(/C=C/C(=O)C2C(=O)c3ccccc3C2=O)cc1,0.19µM*,?,?,10µM*,-12%,?
CC(=O)[O-].CC(=O)[O-].O.O.O.[Pb+2],.,.,.,2%,.,.
CN1/C(=C\C=C\C2=[N+](C)c3ccc4ccccc4c3C2(C)C)C(C)(C)c2ccccc21,13µM*,-53%,-44%,-71%,?,-3%
Cc1cc(/C=C2\C(=O)NC(=O)N(c3cccc(F)c3)C2=O)c(C)n1-c1ccc(C(=O)O)c(Cl)c1,-18%,0%,-1%,.,.,-2%
COc1ccc(P2(=O)Nc3ccccc3N2)cc1,7.6µM*,-4%,-3%,24%,-5%,17%
CNc1ccc2nc3ccccc3[n+](C)c2c1,17µM*,-22%[1.84 µM],-43%,.,.,-6%
O=C(Nc1ccc2nc(SCC(=O)N3CCOCC3)sc2c1)c1ccc(Cl)cc1,11µM*,.,.,.,.,.
Cc1ccccc1-n1c(C)cc(/C=C2/C(=O)NC(=O)N(Cc3ccco3)C2=O)c1C,19µM*,-1%,-2%,4%,0%,5%
CC(C)CON=O,.,.,.,-1%,.,.
